# Experimental data reported in ChEMBL document CHEMBL1961873, “Compounds: GSK PKIS; Assays: Nanosyn kinase panel” (2012).
# Key:
# [1] = biological target: Tyrosine-protein kinase Fer (Homo sapiens) (UniProt P16591); settings: at 1 µM
# [2] = biological target: Tyrosine-protein kinase Fes/Fps (Homo sapiens) (UniProt P07332); settings: at 0.1 µM
# [3] = biological target: Tyrosine-protein kinase Fes/Fps (Homo sapiens) (UniProt P07332); settings: at 1 µM
# [4] = biological target: Fibroblast growth factor receptor 1 (Homo sapiens) (UniProt P11362); settings: at 0.1 µM
# Chain of Fibroblast growth factor receptor 1 (Homo sapiens) (P11362 22-822 limits assumed): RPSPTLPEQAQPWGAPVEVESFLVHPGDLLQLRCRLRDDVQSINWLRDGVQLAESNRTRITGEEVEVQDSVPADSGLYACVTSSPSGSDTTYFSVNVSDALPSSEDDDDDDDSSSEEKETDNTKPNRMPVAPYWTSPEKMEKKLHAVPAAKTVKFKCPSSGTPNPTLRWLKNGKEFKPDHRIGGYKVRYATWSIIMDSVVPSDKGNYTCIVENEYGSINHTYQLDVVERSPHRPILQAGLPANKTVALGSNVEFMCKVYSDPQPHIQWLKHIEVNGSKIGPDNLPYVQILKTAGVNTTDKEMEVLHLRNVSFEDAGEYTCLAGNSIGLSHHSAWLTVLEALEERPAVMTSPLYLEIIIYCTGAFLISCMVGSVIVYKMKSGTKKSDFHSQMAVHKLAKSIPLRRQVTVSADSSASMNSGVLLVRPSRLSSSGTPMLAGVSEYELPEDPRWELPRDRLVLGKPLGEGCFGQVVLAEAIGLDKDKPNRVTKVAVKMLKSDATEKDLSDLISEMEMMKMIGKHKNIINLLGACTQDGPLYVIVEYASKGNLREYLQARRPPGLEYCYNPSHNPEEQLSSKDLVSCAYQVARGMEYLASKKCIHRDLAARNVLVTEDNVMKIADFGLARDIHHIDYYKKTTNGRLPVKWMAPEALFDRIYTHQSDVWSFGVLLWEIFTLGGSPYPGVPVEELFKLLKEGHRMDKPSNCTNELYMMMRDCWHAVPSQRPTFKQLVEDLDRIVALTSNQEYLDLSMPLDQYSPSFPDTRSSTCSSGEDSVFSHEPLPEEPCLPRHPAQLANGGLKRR
# [5] = biological target: Fibroblast growth factor receptor 1 (Homo sapiens) (UniProt P11362); settings: at 1 µM
# [6] = biological target: Fibroblast growth factor receptor 2 (Homo sapiens) (UniProt P21802); settings: at 0.1 µM
# Chain of Fibroblast growth factor receptor 2 (Homo sapiens) (P21802 22-821 limits assumed): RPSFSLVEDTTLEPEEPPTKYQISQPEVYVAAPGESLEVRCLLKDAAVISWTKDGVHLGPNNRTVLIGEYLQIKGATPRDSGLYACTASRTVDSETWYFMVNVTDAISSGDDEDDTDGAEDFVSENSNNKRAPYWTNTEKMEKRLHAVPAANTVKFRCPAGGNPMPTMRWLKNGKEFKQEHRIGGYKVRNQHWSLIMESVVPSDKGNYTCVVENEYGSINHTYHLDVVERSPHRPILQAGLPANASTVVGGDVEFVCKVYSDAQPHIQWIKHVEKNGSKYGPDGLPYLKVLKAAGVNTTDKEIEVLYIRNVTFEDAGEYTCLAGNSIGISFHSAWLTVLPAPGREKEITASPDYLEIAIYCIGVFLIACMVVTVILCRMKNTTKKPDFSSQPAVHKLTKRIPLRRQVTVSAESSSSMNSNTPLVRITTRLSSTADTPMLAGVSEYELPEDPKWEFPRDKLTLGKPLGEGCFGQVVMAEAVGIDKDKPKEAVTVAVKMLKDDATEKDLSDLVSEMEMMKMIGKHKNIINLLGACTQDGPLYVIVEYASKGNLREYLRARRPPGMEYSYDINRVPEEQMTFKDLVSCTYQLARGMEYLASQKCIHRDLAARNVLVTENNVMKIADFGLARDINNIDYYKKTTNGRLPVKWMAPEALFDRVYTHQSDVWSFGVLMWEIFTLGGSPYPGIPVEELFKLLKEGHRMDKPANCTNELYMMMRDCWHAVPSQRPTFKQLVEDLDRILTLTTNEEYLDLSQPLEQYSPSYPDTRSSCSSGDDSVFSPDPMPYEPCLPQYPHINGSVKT
# [7] = biological target: Fibroblast growth factor receptor 2 (Homo sapiens) (UniProt P21802); settings: at 1 µM
# [8] = biological target: Fibroblast growth factor receptor 3 (Homo sapiens) (UniProt P22607); settings: at 0.1 µM
# Chain of Fibroblast growth factor receptor 3 (Homo sapiens) (P22607 23-806 limits assumed): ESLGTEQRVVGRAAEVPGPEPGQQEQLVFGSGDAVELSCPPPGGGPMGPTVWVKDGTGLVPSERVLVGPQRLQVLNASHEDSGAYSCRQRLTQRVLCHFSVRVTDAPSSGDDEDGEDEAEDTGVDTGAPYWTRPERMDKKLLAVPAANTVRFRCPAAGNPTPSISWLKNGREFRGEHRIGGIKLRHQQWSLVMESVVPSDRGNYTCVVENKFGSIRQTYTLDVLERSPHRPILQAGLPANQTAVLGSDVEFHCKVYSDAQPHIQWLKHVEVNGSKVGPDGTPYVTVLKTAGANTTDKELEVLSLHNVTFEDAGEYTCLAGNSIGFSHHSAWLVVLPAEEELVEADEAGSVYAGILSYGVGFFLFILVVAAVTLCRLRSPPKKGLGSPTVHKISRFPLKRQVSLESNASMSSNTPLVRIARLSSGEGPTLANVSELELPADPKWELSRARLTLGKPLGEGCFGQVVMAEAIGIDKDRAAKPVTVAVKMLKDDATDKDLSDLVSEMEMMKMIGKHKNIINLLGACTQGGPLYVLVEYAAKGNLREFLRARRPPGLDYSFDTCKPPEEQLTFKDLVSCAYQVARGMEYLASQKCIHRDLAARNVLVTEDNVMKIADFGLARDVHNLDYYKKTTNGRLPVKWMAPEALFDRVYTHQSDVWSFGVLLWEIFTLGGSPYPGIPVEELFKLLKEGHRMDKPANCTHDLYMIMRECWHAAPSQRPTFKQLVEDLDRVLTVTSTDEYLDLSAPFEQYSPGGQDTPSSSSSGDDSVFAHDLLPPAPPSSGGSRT
# [9] = biological target: Fibroblast growth factor receptor 3 (Homo sapiens) (UniProt P22607); settings: at 1 µM
# [10] = biological target: Fibroblast growth factor receptor 4 (Homo sapiens) (UniProt P22455); settings: at 0.1 µM;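 further: values are mean percent inhibition of FGFR4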
# Chain of Fibroblast growth factor receptor 4 (Homo sapiens) (P22455 22-802 limits assumed): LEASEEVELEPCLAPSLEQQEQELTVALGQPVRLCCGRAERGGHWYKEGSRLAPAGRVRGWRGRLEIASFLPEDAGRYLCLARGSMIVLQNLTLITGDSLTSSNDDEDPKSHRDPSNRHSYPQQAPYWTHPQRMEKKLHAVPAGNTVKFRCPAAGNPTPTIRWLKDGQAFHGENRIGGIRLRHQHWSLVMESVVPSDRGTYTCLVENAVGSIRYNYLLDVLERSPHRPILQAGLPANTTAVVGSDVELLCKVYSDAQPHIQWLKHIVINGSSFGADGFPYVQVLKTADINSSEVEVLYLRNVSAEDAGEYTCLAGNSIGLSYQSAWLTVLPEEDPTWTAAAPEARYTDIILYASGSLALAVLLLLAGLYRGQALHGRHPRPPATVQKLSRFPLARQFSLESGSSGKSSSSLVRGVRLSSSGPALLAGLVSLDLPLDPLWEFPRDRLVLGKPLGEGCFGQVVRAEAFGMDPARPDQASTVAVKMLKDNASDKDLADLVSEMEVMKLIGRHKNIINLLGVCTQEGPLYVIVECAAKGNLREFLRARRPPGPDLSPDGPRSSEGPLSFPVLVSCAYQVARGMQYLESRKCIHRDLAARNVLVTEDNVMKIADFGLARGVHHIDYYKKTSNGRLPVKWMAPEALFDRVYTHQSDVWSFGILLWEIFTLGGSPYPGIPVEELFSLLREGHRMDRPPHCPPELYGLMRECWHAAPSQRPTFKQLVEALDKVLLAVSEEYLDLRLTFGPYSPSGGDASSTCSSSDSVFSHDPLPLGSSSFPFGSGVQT
# Chain of Tyrosine-protein kinase Fer (Homo sapiens) (P16591 whole entry, looked up): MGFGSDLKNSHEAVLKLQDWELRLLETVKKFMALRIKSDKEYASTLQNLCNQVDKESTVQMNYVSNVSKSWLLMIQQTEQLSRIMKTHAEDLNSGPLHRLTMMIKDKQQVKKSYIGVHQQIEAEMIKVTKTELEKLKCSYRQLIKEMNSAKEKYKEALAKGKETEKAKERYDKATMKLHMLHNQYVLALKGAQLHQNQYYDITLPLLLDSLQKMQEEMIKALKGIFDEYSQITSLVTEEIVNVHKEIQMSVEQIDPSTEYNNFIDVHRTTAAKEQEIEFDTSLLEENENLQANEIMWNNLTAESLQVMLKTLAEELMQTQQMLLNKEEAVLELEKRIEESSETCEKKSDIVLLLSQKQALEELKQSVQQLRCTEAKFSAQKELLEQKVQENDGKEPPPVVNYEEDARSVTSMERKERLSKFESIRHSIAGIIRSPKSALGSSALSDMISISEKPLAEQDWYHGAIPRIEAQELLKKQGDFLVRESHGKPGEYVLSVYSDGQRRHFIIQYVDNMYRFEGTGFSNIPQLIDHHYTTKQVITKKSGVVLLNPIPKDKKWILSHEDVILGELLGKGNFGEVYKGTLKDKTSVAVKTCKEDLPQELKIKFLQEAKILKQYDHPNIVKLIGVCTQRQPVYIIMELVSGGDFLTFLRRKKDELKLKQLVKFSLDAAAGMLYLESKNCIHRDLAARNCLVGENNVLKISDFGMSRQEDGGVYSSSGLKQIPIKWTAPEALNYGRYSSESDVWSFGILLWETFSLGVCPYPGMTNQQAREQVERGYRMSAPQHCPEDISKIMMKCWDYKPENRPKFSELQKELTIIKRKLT
# Chain of Tyrosine-protein kinase Fes/Fps (Homo sapiens) (P07332 whole entry): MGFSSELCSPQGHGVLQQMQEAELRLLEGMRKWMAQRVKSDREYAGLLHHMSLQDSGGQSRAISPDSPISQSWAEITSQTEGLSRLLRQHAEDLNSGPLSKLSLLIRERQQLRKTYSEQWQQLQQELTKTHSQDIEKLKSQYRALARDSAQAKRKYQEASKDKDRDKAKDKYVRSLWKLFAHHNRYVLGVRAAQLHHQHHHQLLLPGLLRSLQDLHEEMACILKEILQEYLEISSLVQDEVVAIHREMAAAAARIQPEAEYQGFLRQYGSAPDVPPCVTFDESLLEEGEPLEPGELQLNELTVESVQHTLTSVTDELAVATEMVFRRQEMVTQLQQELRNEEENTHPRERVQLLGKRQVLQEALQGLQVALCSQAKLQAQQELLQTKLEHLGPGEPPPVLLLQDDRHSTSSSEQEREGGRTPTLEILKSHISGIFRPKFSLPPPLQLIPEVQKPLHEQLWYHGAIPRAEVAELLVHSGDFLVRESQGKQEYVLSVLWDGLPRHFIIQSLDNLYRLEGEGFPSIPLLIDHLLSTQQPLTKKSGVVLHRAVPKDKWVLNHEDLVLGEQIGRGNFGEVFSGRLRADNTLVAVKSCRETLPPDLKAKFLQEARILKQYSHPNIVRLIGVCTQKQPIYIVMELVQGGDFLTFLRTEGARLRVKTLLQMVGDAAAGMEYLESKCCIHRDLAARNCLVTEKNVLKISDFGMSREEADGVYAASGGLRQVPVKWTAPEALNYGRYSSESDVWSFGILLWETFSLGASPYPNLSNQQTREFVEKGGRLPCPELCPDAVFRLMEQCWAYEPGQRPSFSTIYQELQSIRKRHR
SMILES,inhibition [1] [%],inhibition [2] [%],inhibition [3] [%],inhibition [4] [%],inhibition [5] [%],inhibition [6] [%],inhibition [7] [%],inhibition [8] [%],inhibition [9] [%],inhibition [10] [%]
COc1ccc(-c2oc3ncnc(N)c3c2-c2ccc(NC(=O)Nc3cc(C(F)(F)F)ccc3F)cc2)cc1,64.5,3.91,17.1,10.1,66,31.2,75.9,10,63.8,5.68
CCN(CC)S(=O)(=O)c1ccc(OC)c(Nc2ncc(-c3ccccc3)o2)c1,4.52,0.12,-0.42,0.18,23.7,15,54.6,18.4,59.5,2.44
CN1CCC(n2cnc(-c3ccc(F)cc3)c2-c2ccnc(Nc3ccccc3)n2)CC1,4.62,2.34,3.11,1.2,-0.76,2.32,4.35,4.39,0.24,0.09
Fc1ccc(-c2cc(-c3c[nH]nc3-c3ccccn3)ccn2)cc1,5.23,2.57,3.31,6.18,6.81,5.36,5.13,4.33,,-0.17
NS(=O)(=O)c1ccc(N/N=C2\C(=O)Nc3ccc4ncccc4c32)cc1,22.8,2.15,6.75,10.8,41,27.5,69.8,26.1,70.7,-0.17
O=S(=O)(CCNCc1ccc(-c2ccc3ncnc(Nc4ccc(OCc5cccc(F)c5)c(Cl)c4)c3c2)o1)c1ccccc1,4.93,4.42,4.26,3.65,8.42,7.23,11.6,7.36,6.93,-5.68
COc1cc(Nc2nccc(Nc3ccc4c(C)n[nH]c4c3)n2)cc(OC)c1OC,36.1,3.05,10.6,5.2,24.8,7.33,39.8,8.22,30.5,2.39
COc1cc(/C=N/Nc2ncnc3[nH]ncc23)ccc1O,14.3,2.22,7.19,1.55,7.94,4.76,16.9,5.91,19,-1.95
CC(=O)NCc1cccc(C#Cc2cncnc2Nc2ccc(OCc3cccc(F)c3)c(Cl)c2)c1,0.86,0.32,0.52,-0.81,-0.46,-2.84,-0.08,0.88,0.49,0.41
COc1ccc2c(-c3ccnc(Nc4cccc(OC(F)(F)F)c4)n3)cnn2n1,16.5,3.41,8.88,1.54,0.82,11.6,6.91,5.66,6.19,1.76
COC(=O)Nc1nc2ccc(Oc3ccc(NC(=O)Nc4cccc(Cl)c4)cc3)cc2[nH]1,2.41,1.11,0.57,2.31,9.33,2.67,2.53,2.97,2.72,0.5
CCc1nn2ncccc2c1-c1ccnc(NC2CC2)n1,4.48,1.57,2.04,1.58,7.38,8.21,10.7,6.71,11,4.64
CS(=O)(=O)CCNCc1ccc(-c2ccc3ncnc(Nc4ccc(OCc5ccccc5)c(C(F)(F)F)c4)c3c2)o1,1.94,3.29,3.27,1.07,5.49,3.74,6.37,4.77,5.71,2.52
c1cc(-c2cnn3nc(N4CCOCC4)ccc23)nc(NC2CC2)n1,1.58,3.42,4.53,8.29,9.37,4.74,11.4,6.59,10.9,1.73
CN1CCC(n2cnc(-c3ccc(F)cc3)c2-c2ccnc(N)n2)CC1,8.24,2.63,2.33,-0.33,-2.26,1.68,4.49,3.51,4.31,1.4
COc1ccc2[nH]c3c4[nH]c5ccc(OC)cc5c4c4c(c3c2c1)C(=O)NC4=O,67.7,3.43,10.4,1.76,3.2,4.75,16.4,7.7,15.2,2.26
c1ccc(COc2ccc(Nc3ncnc4ccc(-c5ccco5)cc34)cc2)cc1,4.05,2.03,1.74,-8.22,-7.82,1.65,8.16,2.01,7.69,3.87
